According to PubChem BioAssay AID873 (PCMD, 2007):
Among all 210,000 compounds or so, about 1,300 (0.62%) were called active. Only a selection was taken, and actives are over-represented in it overall. A number with no mark means an inactive call.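 How the source made its calls: active means inhibition of 40% or more; inactive means the rest.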

biological target: Kallikrein-5 (Homo sapiens) (UniProt Q9Y337); assay: inhibition of kallikrein 5 (hK5) activity – biochemical, 1536-well, primary screen (AID 873); settings: recombinant hK5, fluorogenic AMC substrate cleavage; at 5 µM; hits give high values;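 further: 0% = enzyme controls without compound and 100% = no-enzyme blanks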
Sequence (Q9Y337 67-293 limits assumed): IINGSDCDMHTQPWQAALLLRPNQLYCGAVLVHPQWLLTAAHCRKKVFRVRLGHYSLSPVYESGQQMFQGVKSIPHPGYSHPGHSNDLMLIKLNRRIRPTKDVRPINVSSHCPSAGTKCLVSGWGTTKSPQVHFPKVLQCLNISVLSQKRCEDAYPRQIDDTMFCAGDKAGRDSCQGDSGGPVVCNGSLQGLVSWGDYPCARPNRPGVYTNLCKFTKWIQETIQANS

SMILES	inhibition
Cc1ccc(Nc2nc(N)nc(CN3CCN(Cc4ccccc4)CC3)n2)cc1Cl	-2.25%
Cc1nnc(SCC(=O)N2CCc3ccccc3C2)s1	16.7%
O=C(CN1CCN(Cc2ccccc2)CC1)NC(c1ccccc1)c1ccccc1	-1.99%
O=C(c1cnn2ccccc12)N1CCc2ccccc21	68.7% (active)
Cc1ccc(S(=O)(=O)N(C)CC(=O)OCC(=O)Nc2ccccc2)cc1	2.05%
C/C(Cc1ccccc1)=N\NC(=O)CNC(=O)c1ccccc1Cl	47.7% (active)
O=[N+]([O-])c1cccc2ncccc12	-1.14%
Cc1ccc(-c2csc(SCC(=O)Nc3cc(C)on3)n2)cc1	-2.17%
CC(C)C(c1nnnn1C(C)(C)C)N1CCN(Cc2cccnc2)CC1 (stereo unspecified)	4.44%
S=c1nc2ccccc2c2nc(-c3cccnc3)[nH]n12	-1%
O=C(NNC(=O)c1csc(-c2cccnc2)n1)Nc1ccc(Cl)cc1	-0.51%
Cc1ccnc(NC(=O)CCC(=O)N(CC(=O)NCc2ccccc2)Cc2ccco2)c1	-56.9%
Cc1nc(Cl)c2oc3ccccc3c2n1	42.9% (active)
COC(=O)c1nc(NC(=O)c2ccc(Cl)cc2)n[nH]1	-14.4%
CS(=O)(=O)c1ccc(Cl)c(NC(=O)Nc2ccccc2)c1	15.8%
O=C(NCCc1csc(-c2ccccc2)n1)c1ccccc1F	0.78%
COc1cccc2c1OCC1COc3c(c(=O)n(C)c(=O)n3C)C21 (stereo unspecified)	50.2% (active)
COc1ccccc1N1CCN(Cc2ccc(OC)c3ccccc23)CC1	-4.66%
COc1ccc(-c2noc(CSc3ccc(C)cc3)n2)cc1	55.4% (active)
COc1ccc(-c2nn(C)c(=O)c3ccccc23)cc1CNC(=O)C1CCCCC1	1.08%
O=C(O)CSc1nccc2ccccc12	-3.99%
CCOc1ccccc1NC(=O)CCc1ccc(C)o1	118% (active)
O=C(NCc1cccnc1)C(=O)Nc1nc(-c2ccccc2)cs1	-0.27%
CC(C)Cc1oc(C(=O)O)cc1CN	-20.2%
COc1cccc(N(CC(=O)Nc2cccc(F)c2)S(C)(=O)=O)c1	2.06%
CCN1CCN(CCCCOc2ccccc2F)CC1	-9.3%

SMILES	inhibition
CCOC(=O)CN(C)S(=O)(=O)c1ccc(-c2cc(C(=O)OC)sc2C(F)(F)F)cc1	74.9% (active)
CNc1ccc([N+](=O)[O-])cc1C(=O)O	-11.4%
O=c1[nH]c2cccnc2n1-c1ccc([N+](=O)[O-])cc1	0.04%
C/C(=N\NC(=S)NCc1ccccc1)C1CCCCC1	-4.43%
CCS(=O)(=O)NCCc1ccc(OC)c(OC)c1	-7.94%
Cc1ccc(-c2csc(NC(=O)c3cccs3)n2)cc1	-16.5%
COC(=O)c1oc2ccc(Br)cc2c1NC(C)=O	41.8% (active)
CSc1ccccc1C(=O)Nc1cccc(C(C)=O)c1	45% (active)
O=C(O)C1CCCCC1C(=O)Nc1ccc(Cl)cc1 (stereo unspecified)	2.31%
CN1CCN(S(=O)(=O)c2cccc(C(=O)O)c2)CC1	-1.38%
O=C(Nc1n[nH]c(C(F)(F)F)n1)c1cccs1	40.9% (active)
COc1ccc2oc(C)c(NC(C)=O)c2c1	-13.5%
O=C(Nc1ncccn1)c1cccs1	-0.12%
Clc1ccc(-c2cc(-c3ccccn3)on2)c(Cl)c1	-3.93%
Cc1ncn2cc(-c3ccc(Cl)cc3Cl)[nH]c(=O)c12	63% (active)
CCOCCCNCc1ccc(OCc2ccc(F)cc2)c(OC)c1	-4.94%
Cn1nccc1NS(=O)(=O)c1ccc(F)cc1	8.38%
CC(=O)c1ccc(S(=O)(=O)N2CCN(C(=O)/C=C/c3ccc4ccccc4n3)CC2)cc1	-6.25%
Cc1cc(=O)oc(C)c1C(=O)N1CCCCC1	-21.2%
Cc1cc(C)nc(Nc2n[nH]c(-c3ccccc3N)n2)n1	-1.46%
O=C(NCC1CCCO1)/C(=C\c1ccco1)NC(=O)c1ccccc1 (stereo unspecified)	-1.75%
NC(=O)N1CCc2ccccc21	-6.77%
Cn1c(=O)c2c(-c3cccc(Br)c3)c(C#N)c(N)nc2n(C)c1=O	2.05%
Cc1ccc(-c2nc(SCC(=O)Nc3ccccc3OC(F)F)c3c(C)c(C(=O)O)sc3n2)cc1	0.7%
COc1ccc(NC(=O)C2=NNC(=O)CC2)cc1S(=O)(=O)N1CCCCC1	-2.9%
C/C(Cc1ccccc1)=N\NC(=O)CNC(=O)c1ccc2c(c1)OCCO2	-2.98%

SMILES	inhibition
COc1cc2c(cc1OC)C(/C=C/c1ccco1)=NCC2	4.43%
Cc1nc2nc(SCC(=O)c3ccccc3)[nH]c2cc1Br	1.2%
O=S(=O)(c1ccc(NC(=S)NN=C(C2CC2)C2CC2)cc1)N1CCOCC1	-9.15%
COc1ccc(-c2noc(CN(C)S(=O)(=O)c3ccc(C)cc3)n2)cc1	1.11%
CC1C(=O)NC(=O)C1c1ccccc1 (stereo unspecified)	1.86%
CSc1nnc(-c2ccc(C(F)(F)F)cn2)o1	2.93%
CC(=O)c1cccc(NC(=O)c2ccncc2)c1	2.01%
CCOC(=O)c1ccc(NC(=O)Cn2cnc3cc(C)c(C)cc32)cc1	3.77%
Cc1cccc(C)c1OCC(O)CN1CCCCC1 (stereo unspecified)	-7.75%
CC1CN(c2nc(Nc3ccccc3)nc(N)c2[N+](=O)[O-])CC(C)O1 (stereo unspecified)	1.28%
COC(=O)c1sc(C(F)(F)F)c(-c2ccccc2)c1S(=O)(=O)N(C)C	0.56%
CC1CC(C)(C)n2c(O)c(N=NC(N)=S)c3cccc1c32 (stereo unspecified)	50.7% (active)
Cc1nc(SCC(=O)N2CC(=O)Nc3ccccc32)c2c(C)c(C)sc2n1	-0.11%
CS(=O)(=O)N(CC(=O)Nc1ccc(F)cc1F)c1cccc([N+](=O)[O-])c1	62.8% (active)
COc1ccc(N=C(C)c2sc3ccccc3c2O)cc1	2.85%
O=C(O)Cc1ccc(NC(=O)C2CCCCC2C(=O)O)cc1 (stereo unspecified)	46.5% (active)
Cc1c(C(=O)N(Cc2ccccc2)Cc2cccnc2)cnn1-c1ccc(F)cc1	-6%
CCCNc1c(N)c(=O)c1=O	-0.24%
Clc1ccc2nc(-c3ccccc3)nc(C(Cl)Cl)c2c1	0.33%
Cc1ccc(Oc2nc(-c3ccccn3)nc3ccccc23)cc1	-11.3%
CC(C)c1csc(CN2CCC(CO)(Cc3ccccc3)CC2)n1	40.6% (active)
CC(=O)c1ccc2c(c1)OCCOCCOc1ccc(C(C)=O)cc1OCCOCCO2	-1.51%
Cc1nc(COc2cccc(Cl)c2)sc1C(=O)/C=C/N(C)C	0.93%
COc1ccc(CNCCCO)cc1OC	46.4% (active)
CCN1CCN(c2nc(Nc3cccc(F)c3)nc(N)c2[N+](=O)[O-])CC1	1.83%
COc1cccc(NC(=O)c2ccccc2SC)c1	-2.44%

SMILES	inhibition
Cc1cc(F)ccc1NC(=O)C(C)n1c2ccccc2c2nc(=O)cc(C)n21 (stereo unspecified)	0.22%
O=C(CS(=O)(=O)c1cn(Cc2ccc(Cl)cc2)c2ccccc12)N1CCOCC1	47% (active)
Cc1nc(-c2ccc(Cl)cc2)sc1C1(C)CC(c2ccccc2F)=NO1 (stereo unspecified)	2.17%
C=CCn1c(CNC(=O)c2ccco2)nnc1SCC(=O)c1ccc(OC)cc1	1.62%
C/C(=N/NC(=O)CN1CCN(S(=O)(=O)c2ccc(Br)cc2)CC1)c1ccncc1	1.01%
COCCNc1nc(-c2ccccc2)nc2c1oc1ccccc12	1.99%
O=C(CNc1ccc(F)cc1F)NC(=O)NCc1ccco1	-1.58%
CC(C)CCN1NC2(CCC(C)CC2)NC1=S (stereo unspecified)	0.13%
O=C(CNCCC1=CCCCC1)Nc1ccccc1N1CCCCCC1	-0.35%
Cc1onc(NC(=O)c2ccc([N+](=O)[O-])o2)c1Br	47.1% (active)
O=C(CSc1ccccc1)Nc1ccc(NC(=O)c2ccco2)cc1	-26.9%
COC(=O)c1cc(C(=O)OCC(=O)Nc2cc(C)on2)cc([N+](=O)[O-])c1	23.6%
CSc1ccc(CN(C)CC(=O)NCc2ccc(F)cc2)cc1	-2.79%
COc1ccc(CC(=O)NCC(=O)N/N=C/c2cc(Br)ccc2OC)cc1	-3%
Cc1[nH]n(C)c(=O)c1C(=O)c1c(-c2c(Cl)cccc2Cl)noc1C	5.65%
O=C(O)C#Cc1cccc2ccccc12	42.9% (active)
COc1cc(C(=O)N2CCN(C/C=C/c3ccccc3)CC2)cc(OC)c1C	46.4% (active)
O=S(=O)(NCc1ccco1)c1cnc(Cl)c(Cl)c1	18.9%
Cc1onc(C(=O)NN)c1-c1csc(COc2ccccc2)n1	-6.54%
CCCN(CC(=O)Nc1ccccc1C)C(=O)c1cc(=O)[nH]c2ccccc12	45.5% (active)
CC(=O)c1sc2nc(SCC(=O)N3CCCCC3)[nH]c(=O)c2c1C	-8.76%
CCCc1ccc(C(=O)[C@@H]2[C@@H](C(C)=O)N3c4ccc(F)cc4C=C[C@@H]3[C@@]23C(=O)Nc2ccccc23)cc1	3.66%
COc1cc(OC)cc(/C(N)=N/O)c1	-2.69%
